In PubChem BioAssay (Tox21):
Active and inactive are the calls of the source. Calls come from the whole dose curve; as a rule, active = well fitted curve in the direction sought with a large enough effect in the repeat runs; inconclusive = weak or mixed curves; inactive = flat fitted curve, though single readings scatter.

Test: qHTS assay to test for compound auto fluorescence at 535 nm (green) in HEK293 cells (AID 720680)
Conditions: green autofluorescence 485/535 nm; series mostly up to 91.3 µM
Description: U.S. Tox21 Program National Center for Advancing Translational Sciences [NCATS] NIH Chemical Genomics Center [NCGC] U.S. Environmental Protection Agency [EPA] National Institutes of Environmental Health Sciences [NIEHS] National Toxicology Program [NTP] U.S. Food and Drug Administration [FDA] Tox21 Assay Overview: Compound auto fluorescence often interferes with screening of the compound library against various biological targets and signaling pathways. Some of these compounds may have fluorophoric properties. Such properties may interfere with the assay outputs resulting in false positives and/or negatives. To decrease such complications and ensure the compound activities are relevant in terms of biological response, the Tox21 10K compound library was screened for auto fluorescence. From the fluorophores used as reporter signals in our screening assays, the auto fluorescence equivalencies of compounds against three fluorophores have been evaluated: Triamterene, Fluorescein and Rose Bengal sodium for blue, green and red fluorescence, respectively. The fluorescence intensities were measured using Excitation/Emission wavelengths at 405/460nm, 485/535nm and 540/590nm for blue, green and red labels, respectively. This assay includes the green fluorescence data.
Tox21 Assay Protocol Summary: 2,000 HEK293 cells in 5 uL of culture medium containing 10% dialyzed FBS per well were dispensed into black wall/clear bottom 1536-well plates using a Multidrop Combi Dispenser (Thermo Scientific). The assay plates were incubated for 4-5 hr at 37C to allow cell attachment to the well bottom, followed by the transfer of 23 nL compound or DMSO vehicle by a pintool work station (Kalypsys, San Diego, CA). After the assay plates were incubated overnight at 37C and 5% CO2, fluorescence intensities in the assay plates were measured by an Envision (PerkinElmer, Shelton, CT) plate reader using three labels for measuring blue, green and red fluorescence at […] 460, 535 and 590nm respectively.
% is set by controls: 0 for no effect and ±100 for the full control effect.

| SMILES | outcome | fluorescence, % of fluorescein |
| --- | --- | --- |
| CCCCC(CC)COC(=O)OOC(C)(C)C (stereo not given) | inactive |  |
| COc1c2c(cc3c1OCO3)CCN(C)C2 |  | -0.0183% [at 18.6 µM] (inactive) |
| O=C(NC(=O)c1ccccc1Cl)Nc1ccc(OC(F)(F)F)cc1 | inactive |  |
| CCCCN(CCCC)C(=S)S | inactive |  |
| CC(Cc1ccc(OCC(=O)O)cc1)NCC(O)c1csc(C(F)(F)F)n1 (stereo not given) | inactive |  |
| N#Cc1ccc(N(CC(N)=O)CC(F)(F)F)cc1C(F)(F)F | inactive |  |
| O=[N+]([O-])[O-].[Tl+] | inactive |  |
| O=NN(CCO)CCO | inactive |  |
| CN | inactive |  |
| Oc1ccc2[nH]cc(CCCCN3CC=C(c4ccccc4)CC3)c2c1 | inactive |  |
| CC(=O)[O][Pb]([c]1ccccc1)([c]1ccccc1)[c]1ccccc1 | inactive |  |
| O=C(N[C@H]1N=C(c2ccccc2F)c2cccc3c2N(CC3)C1=O)c1cc2ccccc2[nH]1 | inactive |  |
| O=C(N[C@@H]1N=C(c2ccccc2F)c2cccc3c2N(CC3)C1=O)c1cc2ccccc2[nH]1 | inactive |  |
| c1csc(-c2ccc(-c3cccs3)s2)c1 | inactive |  |
| Nc1nc(N)nc(Cl)n1 | inactive |  |
| ClC1(Cl)C2(Cl)C3(Cl)C4(Cl)C(Cl)(Cl)C5(Cl)C3(Cl)C1(Cl)C5(Cl)C24Cl (stereo not given) | inactive |  |
| CCOP(=S)(OCC)Oc1cc(C)nc(N(CC)CC)n1 | inactive |  |
| CCOP(=O)(Sc1ccccc1)Sc1ccccc1 | inactive |  |
| c1ccc(Nc2ccc(Nc3ccccc3)cc2)cc1 | inactive |  |
| CNC(=O)/C=C(\C)OP(=O)(OC)OC | inactive |  |

| SMILES | outcome | fluorescence, % of fluorescein |
| --- | --- | --- |
| O=C(O)[C@H](O)[C@@H](O)C(=O)O | inactive |  |
| Cc1ccn2nc(S(=O)(=O)Nc3c(F)cccc3F)nc2n1 | inactive |  |
| CCOP(=O)(OCC)Oc1cc(C)nc(C(C)C)n1 | inactive |  |
| COP(=S)(OC)Oc1nc(Cl)c(Cl)cc1Cl | inactive |  |
| N#Cc1c2ccccc2cc2ccccc12 | inactive |  |
| Nc1c(Cl)c(Cl)c(Cl)c(Cl)c1Cl | inactive |  |
| CN1C(=O)[C@@H](NC(=O)c2cc3ccccc3[nH]2)N=C(c2ccccc2)c2ccccc21 | inactive |  |
| CCC(C)Nc1c([N+](=O)[O-])cc(C(C)(C)C)cc1[N+](=O)[O-] (stereo not given) | inactive |  |
| NC(=O)C(Cl)Cl | inactive |  |
| CC(C)NCC(O)c1ccccc1Cl (stereo not given) | inactive |  |
| CN(C)c1ccc(N)cc1 | inactive |  |
| CC1CN1 (stereo not given) | inactive |  |
| CC[C@]1(O)CC[C@H]2[C@@H]3CCC4=CCCC[C@@H]4[C@H]3CC[C@@]21C | inactive |  |
| CNC(C)(C)Cc1ccccc1 |  | 0.0122% [at 18.6 µM] (inactive) |
| Nc1ccc(N=Nc2ccccc2)cc1 | inactive |  |
| [Cl-].[Cl-].[Sn+2] | inactive |  |
| CC(=O)[O-].CC(=O)[O-].O.O.O.[Pb+2] | inactive |  |
| [C-]1=CC=CC1.[Cl][Zr+2][Cl].c1cc[cH-]c1 | inactive |  |
| O.O.O.O=C([O-])[C@H]([O-])[C@@H]([O-])C(=O)[O-].O=C([O-])[C@H]([O-])[C@@H]([O-])C(=O)[O-].[K+].[K+].[Sb+3].[Sb+3] | inactive |  |
| C#CCC1=C(C)C(OC(=O)C2C(C=C(C)C)C2(C)C)CC1=O (stereo not given) | inactive |  |
